Source: PubChem
Only some compounds are listed: those with a hit (about 19% of all), similar ones and a draw of the others.
DT40 TDP1 CPT – DT40-hTDP1 cell growth loss with CPT; chicken DT40 Tdp1-/-;hTDP1 cells + 20 nM CPT, ATP luminescence, 48 h; Potency, µM (top dose mostly 46.2 µM), for inactives: at the top dose activity change, negative = growth inhibition, hits mostly inhibitors; 420,000 compounds, 12% hits; also: potency is read from the fitted curve at half-maximal effect; % is scaled to controls: 0 for no effect and ±100 for the full control effect; nearly all actives have a fitted effect of over 55% in size
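Chicken DT40 Tdp1-/- cells complemented with human TDP1, 400 cells/well, exposed to compounds plus 20 nM camptothecin for at least 48 h at 37 C; viability read as ATP content by CellTiter-Glo luminescence.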
TDP1 cell noCPT – qHTS for Inhibitors of human tyrosyl-DNA phosphodiesterase 1 (TDP1): qHTS in cells in absence of CPT. DT40 Tdp1-/- hTDP1 cells, no CPT, ATP luminescence, 48 h. Potency, µM (highest dose often 46.2 µM), inactives show at the highest dose activity change, negative = growth inhibition, actives largely listed as inhibitors. 420,000 compounds, 15% hits. AID 686978, 2013; also: potency is read from the fitted curve at half-maximal effect; % is scaled to controls: 0 for no effect and ±100 for the full control effect; nearly all actives have a fitted effect of over 55% in size
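Seeded 400 DT40-hTDP1 cells/well (vehicle DMSO, no 20 nM CPT); pinned compounds; ≥48 hr at 37 °C; CellTiter-Glo luminescence as viability measure.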
IL-1B inflam inh – inflammasome signaling inhibition, IL-1 beta readout; 360,000 compounds, 4.7% hits; activity change, % at 57.5 µM; AID 743279; THP-1 LPS/ATP IL-1B secretion, AlphaLISA, 16 h; active compounds read low; in the data active = activity change below about -50%; inconclusive = mostly about -30% to -49%; also: % is scaled to controls: 0 for no effect and ±100 for the full control effect
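THP-1 cells pretreated 1 hr with compounds (up to 57.5 uM final), then stimulated with LPS (250 ng/mL final) plus ATP (1.25 mM final); secreted IL-1B measured by AlphaLISA after 16 hr, decreased signal indicating inhibition.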
TDP1 block – TDP1 (human) enzyme inhibition | recombinant TDP1, AlphaScreen DNA substrate cleavage | Potency, µM (doses to about 130 µM), for the others: at the highest dose activity change, negative = inhibition, actives largely listed as inhibitors | Q9NUW8 | 350,000 compounds, 0.28% hits; also: potency is read from the fitted curve at half-maximal effect; % is scaled to controls: 0 for no effect and ±100 for the full control effect; nearly all actives have a fitted effect of over 40% in size
Target sequence (Q9NUW8 whole entry, looked up): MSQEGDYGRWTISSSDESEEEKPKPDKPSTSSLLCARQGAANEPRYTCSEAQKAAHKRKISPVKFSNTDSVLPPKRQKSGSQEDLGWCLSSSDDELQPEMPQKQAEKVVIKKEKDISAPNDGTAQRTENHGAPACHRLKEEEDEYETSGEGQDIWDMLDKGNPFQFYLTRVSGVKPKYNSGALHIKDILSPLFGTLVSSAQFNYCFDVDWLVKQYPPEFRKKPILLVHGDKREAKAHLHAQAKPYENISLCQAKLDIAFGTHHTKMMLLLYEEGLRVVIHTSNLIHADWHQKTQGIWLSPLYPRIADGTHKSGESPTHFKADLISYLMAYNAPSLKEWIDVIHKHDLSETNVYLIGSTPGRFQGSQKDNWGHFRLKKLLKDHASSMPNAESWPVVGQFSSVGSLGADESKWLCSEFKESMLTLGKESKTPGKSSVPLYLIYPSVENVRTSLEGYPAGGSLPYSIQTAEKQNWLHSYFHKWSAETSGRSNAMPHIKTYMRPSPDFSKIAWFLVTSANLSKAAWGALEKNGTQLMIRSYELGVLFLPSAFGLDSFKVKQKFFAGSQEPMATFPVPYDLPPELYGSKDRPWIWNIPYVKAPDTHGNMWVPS
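Recombinant E. coli-expressed Tdp1 (1 nM) preincubated with compound 15 min at RT, then 5'-biotin/3'-phosphotyrosine-FITC DNA substrate (15 nM) added for 5 min. AlphaScreen beads (10 ug/ml) added, 10 min RT; tyrosine-FITC cleavage read as signal loss.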
TGFb SMAD3 inh – inhibitors of TGF-b signaling. Potency, µM (highest dose often 46.1 µM), without a hit: at the highest dose activity, negative = inhibition, actives largely listed as inhibitors. HepG2 CAGA-GFP TGF-b/SMAD3 reporter, GFP fluorescence, 18 h; TGF-beta stimulated, 500 pg/mL final. AID 588855. 410,000 compounds, 1.2% hits; also: potency is read from the fitted curve at half-maximal effect; % is scaled to controls: 0 for no effect and ±100 for the full control effect; nearly all actives have a fitted effect of over 65% in size
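HEPG2 CAGA-GFP cells (1000/well, DMEM with 1% FBS) were pre-incubated 2 h at 37 degrees C, given compound by pin tool, then stimulated with TGF-beta at 500 pg/mL final for 18 h before per-cell GFP fluorescence imaging.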
HepG2 tox – HepG2 cytotoxicity, counter-screen for TGF-b inhibitors. HepG2 CAGA-GFP viability, ATP luminescence, 18 h. Potency, µM (doses to about 46.1 µM), inactives show at the top dose activity change, negative = cytotoxicity, actives largely listed as cytotoxic. 410,000 compounds, 0.76% hits. AID 588856; also: potency is read from the fitted curve at half-maximal effect
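HepG2 CAGA-GFP cells (1000/well, DMEM with 1% FBS) received compound, then TGF-beta at 500 pg/mL final, and were incubated 18 hours at 37 degrees C. Viability was read by CellTiter-Glo luminescence. Media-only wells were set as complete cell-killing and DMSO as no toxicity.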
* hit, by the source's call; ? = inconclusive; nt = no result shown; [ ] = another dose, or the depositor's remark. Unless noted, calls follow the shape of the dose curve; as a rule, active = well fitted curve in the direction sought with a large enough effect; inconclusive = small, poorly fitted or top-dose-only effect, or another doubt; inactive = no such curve, though single readings can be large; an effect the other way counts as inactive or inconclusive.

SMILES	DT40 TDP1 CPT	TDP1 cell noCPT	IL-1B inflam inh	TDP1 block	TGFb SMAD3 inh	HepG2 tox
CC(C)OCCCn1c(-c2ccco2)nc2nc3ccccc3nc21	?	23.1µM*	-16.9	-5.3%	33.1%	-6.1%
CCOC(=O)OCC1OC(c2ccccc2)C=CC1Oc1ccc2oc(=O)cc(C)c2c1 (centres undefined)	nt	nt	nt	6.9%[21 µM]	nt	nt
OCCCn1c(-c2ccccc2)csc1=Nc1ccccc1	23.1µM*	16.4µM*	-1.8	6.9%	-21.4%	-0.8%
Cc1cc(=O)n2[nH]c(-c3ccc(Cl)cc3)cc2n1	18.4µM*	20.6µM*	4.1	-2.8%	-15.4%	-30.9%
CC1CCN(c2ccc(-c3cccc(NS(=O)(=O)c4ccc(Cl)s4)c3)nn2)CC1	8.0%	0.1%	nt	8.9%	?	-4.4%
COc1ccc(N(C(=O)COc2ccc(Br)cc2)S(=O)(=O)c2ccc(C)cc2)cc1	?	20.6µM*	nt	-3.1%[12.3 µM]	4.9%	-13.9%
COC(=O)CCC(=O)Nc1ccc(Cl)c(Cl)c1	-1.8%	-14.9%	-14.8	1.1%	-6.4%	-16.8%
CC1(C)N=C(SCC(=O)Nc2ccc(Cl)cc2)C(c2ccc(Cl)cc2)=N1	?	18.4µM*	-108.8*	5.7%	0.0%	-23.3%
O=S(=O)(c1ccc(F)cc1)c1nc(-c2ccco2)oc1Nc1ccc(F)cc1	?	?	?	3.4%	-3.3%	-7.0%
O=C(CCS(=O)(=O)c1ccc(Br)cc1)N1CCN(c2ccc(F)cc2)CC1	?	16.4µM*	-8.9	0.2%	-27.8%	-8.7%
COC(=O)c1ccccc1Sc1ncnc2onc(C)c12	14.6µM*	?	-102.8*	-1.8%	?	-4.4%
Cc1cc2nccc(/C=C/c3ccc(N(C)C)cc3)c2cc1C	?	?	nt	nt	4.8%	-2.5%
COc1ccc(C(=O)Nc2ccc3c(c2)C(=O)c2ccccc2C3=O)cc1OC	10.3µM*	?	10.7	0.0%	-13.7%	-20.6%
CCOC(=O)c1c(-c2ccccc2)oc2ccc(NS(=O)(=O)c3cc(C)c(C)cc3C)cc12	18.4µM*	10.3µM*	nt	nt	?	-31.9%
COC(=O)C1=C(C)N(c2cccc(C)c2)C(=O)/C1=C\c1cccs1	?	?	-20.9	3.9%	2.1%	1.1%
CC(Sc1nnc(Cc2cccs2)n1C1CC1)C(=O)NC1CCS(=O)(=O)C1 (centres undefined)	-0.1%	1.4%	-2.5	0.1%	-14.0%	0.0%
CC(C)Cc1ccc(-c2cc3nc(NCC4CC4)ccn3n2)cc1	20.6µM*	?	0.0	nt	-24.3%	-36.9%
Cc1ccccc1NC(=O)C1CCN(S(=O)(=O)c2ccccc2)CC1	1.9%	-24.8%	nt	7.0%	-21.7%	-2.7%
Fc1ccccc1Nc1nc(-c2ccncc2)nc2ccccc12	3.0%	?	-6.8	0.0%	4.8%	-2.3%
Cc1ccc(NC(=O)C(C)OC(=O)c2n[nH]c3ccccc23)cc1 (centres undefined)	-7.9%	-7.9%	6.1	nt	-25.4%	-10.8%
CCCC(C(=O)Nc1cc(S(=O)(=O)N2CCOCC2)ccc1OC)c1ccccc1 (centres undefined)	11.8%	5.4%	6.2	4.8%	-9.9%	-10.3%
Cn1nc(C(C)(C)C)cc1C(=O)N1CCCCC1c1cc(C(=O)Nc2cccc(C#N)c2)no1 (centres undefined)	20.6µM*	16.4µM*	7.2	nt	5.6%	-8.4%
COc1ccc(C(=O)N2N=C(c3cccc(OC)c3)CC2(O)C(F)(F)F)cc1 (centres undefined)	?	23.1µM*	?	3.1%	?	-18.7%
CSc1ccc(-c2nc3cccc(C)n3c2Nc2ccc3c(c2)OCO3)cc1	?	18.4µM*	nt	11.6%	5.8%	-31.5%
Cc1cccc(CN2CCC(C(N)=O)CC2)c1	1.6%	8.2%	9.6	-1.8%	-3.7%	-0.4%
SMILES	DT40 TDP1 CPT	TDP1 cell noCPT	IL-1B inflam inh	TDP1 block	TGFb SMAD3 inh	HepG2 tox
COCCC(=O)N1CCC(n2nccc2NC(=O)CCc2ccccc2)CC1	-1.3%	-25.7%	7.0	0.6%	9.3%	1.4%
CCc1ccccc1N1CC23C=CC(O2)C(C(=O)O)C3C1=O (centres undefined)	18.4µM*	-22.2%	-8.5	4.3%	-12.1%	-21.3%
CCC(CN(C)C)Oc1cc(NCc2ccccc2)c2ncn(C(C)C)c2c1 (centres undefined)	25.9µM*	?	15.3	4.4%	-13.6%	-58.4%
COC(=O)C1=C(C)N(c2ccc(C)c(C)c2)/C(=C/c2cccs2)C1=O	15.8µM*	15.8µM*	2.1	2.0%	26.0%	-11.8%
CCCCC[C@H](O)/C=C/[C@@H]1[C@@H](C/C=C\CCCC(=O)O)[C@H](O)C[C@H]1O	nt	nt	nt	7.3%	nt	nt
Cc1ccc(CC(=O)Nc2ccc([N+](=O)[O-])cc2C)cc1	-14.8%	-4.1%	-56.7*	5.5%	-14.2%	-0.5%
C=CCn1c(SCC(=O)c2[nH]c(C)c(C(C)=O)c2C)nnc1-c1ccncc1	?	25.9µM*	15.4	-9.1%	0.0%	10.4%
COc1ccc(-c2csc(NC(=O)CSc3nnc(Nc4ccccc4C)s3)n2)cc1	6.51µM*	6.51µM*	19.9	0.0%	-15.4%	-19.4%
C=C1CCN(C(CC(C)C)C(=O)NCCCc2ccccc2)S(=O)(=O)c2ccccc21 (centres undefined)	nt	nt	nt	6.2%	11.2µM*	-33.2%
S=C(NCc1ccco1)N1CCN(C/C=C/c2ccccc2)CC1	-26.8%	?	5.9	4.9%	-29.8%	-19.1%
CC(C)(C)c1ccc(C(=O)N2CCOC23CCCCC3)cc1	14.6µM*	13µM*	32.1	nt	12.6%	-0.5%
Cc1cc(=O)n(CC(=O)NCc2ccc(OC(C)C)cc2)c2c1c(C)nn2-c1cccc(F)c1	-29.2%	?	nt	9.7%	7.4%	-4.5%
CC1=C(C(=O)Nc2ccccc2)C(c2ccncc2)n2nc(SCc3ccccc3F)nc2N1 (centres undefined)	-15.4%	1.6%	nt	8.8%	23.0%	5.7%
C/C(CCc1ccc2c(c1)OCO2)=N\NC(=S)NC(C)C	18.4µM*	16.4µM*	-10.0	7.0%	?	-71.0%
